Consider ten compounds from PubChem BioAssay (NCI).

Test systems include RPMI-8226 leukemia; OVCAR-8 ovarian; OVCAR-5 ovarian; OVCAR-4 ovarian; SK-OV-3 ovarian; IGROV1 ovarian; OVCAR-3 ovarian; HS 578T breast; NCI/ADR-RES ovarian; BT-549 breast; MDA-MB-435 melanoma; SW-620 colon; MCF7 breast; HCT-116 colon; HCC-2998 colon; KM12 colon; T-47D breast.
Common to all, as to test: NCI-60 one-dose screen, 48 h (100 = growth as untreated, 0 = no growth, -100 = all killed)
Holding throughout (conditions): 10 µM unless noted

Compounds without any hit were thinned out: in the full panel of roughly 83,000, 20% have a hit.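 Single-dose data. Exposure time 48 hours. Values below 10 considered active.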 A number with no mark means an inactive call. The source made the active and inactive calls.

In the case of `Cc1ccc(C(=O)Nc2ccc(CN3CCN(C)CC3)c(C(F)(F)F)c2)cc1C#Cc1cnc(N)c2ccc(C#N)cc12`, the growth in the assay on RPMI-8226 leukemia was 20.2%; in the assay on OVCAR-8 ovarian, 27.8%; in the assay with OVCAR-5 ovarian, 98.4%; in the assay with OVCAR-4 ovarian, 48.8%; with SK-OV-3 ovarian it was 2.3% (active); with IGROV1 ovarian, 16.3%. For the same compound, the growth is 61.2% with OVCAR-3 ovarian; 47.4% in the assay with HS 578T breast; 49.8% with NCI/ADR-RES ovarian; 53.1% in the assay on BT-549 breast; 10.8% in the assay with MDA-MB-435 melanoma; 46.2% in the assay on SW-620 colon. Further, the growth in the assay with MCF7 breast is 74.2%; in the assay with HCT-116 colon it was 13.9%; in the assay on HCC-2998 colon it was 93%; with KM12 colon it was 18.4%.

Regarding `CC(C)(C)OC(=O)N1C/C(=C\c2ccccc2)C(=O)/C(=C/c2ccccc2)C1`, the growth in the assay on RPMI-8226 leukemia was 31%; in the assay on OVCAR-8 ovarian, 96.5%; with OVCAR-5 ovarian it was 86.5%; with OVCAR-4 ovarian, 97.9%; in the assay on SK-OV-3 ovarian it was 95.2%; in the assay on OVCAR-3 ovarian, 103%. Besides, the growth in the assay with HS 578T breast is 102%; with NCI/ADR-RES ovarian it was 98.9%; with BT-549 breast, 91.5%; in the assay with MDA-MB-435 melanoma it was 102%; in the assay on SW-620 colon, 93.7%; with MCF7 breast it was 78.1%. Further, the growth was 80.7% in the assay with HCT-116 colon, 103% in the assay with HCC-2998 colon and 108% in the assay with KM12 colon.

`C=C(NC(=O)[C@H](C(C)C)N(C)c1cccc2[nH]ccc12)C(=O)OC`: the growth in the assay on RPMI-8226 leukemia is 6.33% (active); with OVCAR-8 ovarian it was 102%; in the assay on OVCAR-4 ovarian, 103%; in the assay with SK-OV-3 ovarian, 101%; in the assay with IGROV1 ovarian, 111%; in the assay with OVCAR-3 ovarian, 103%. Besides, the growth with HS 578T breast was 102%; in the assay on NCI/ADR-RES ovarian it was 108%; in the assay with T-47D breast, 95.4%; in the assay on BT-549 breast, 95.3%; in the assay on MDA-MB-435 melanoma it was 102%; in the assay with MCF7 breast, 99.6%. The growth was 94.1% with HCT-116 colon, 113% with HCC-2998 colon and 109% in the assay with KM12 colon.

As for `CCOC(=O)c1csc(-c2ccc(COC(=O)c3ccccc3)o2)n1`, the growth in the assay with RPMI-8226 leukemia was 111%; in the assay with OVCAR-8 ovarian, 111%; with OVCAR-5 ovarian it was 102%; in the assay with OVCAR-4 ovarian it was 116%; in the assay on SK-OV-3 ovarian it was 107%; in the assay on OVCAR-3 ovarian, 116%. Also, the growth in the assay on HS 578T breast was 111%; in the assay on NCI/ADR-RES ovarian, 109%; in the assay on T-47D breast it was 102%; in the assay on BT-549 breast, 116%; with MDA-MB-435 melanoma, 101%; in the assay with SW-620 colon, 112%. In addition, the growth in the assay with MCF7 breast is 92.9%; in the assay on HCT-116 colon it was 99.8%; with HCC-2998 colon, 105%; with KM12 colon, 112%.

Turning to `COc1ccc2c(N)ncc(C#Cc3cc(C(=O)Nc4ccc(CN5CCN(C)CC5)c(C(F)(F)F)c4)cnc3C)c2c1`, the growth in the assay on RPMI-8226 leukemia was -45.1% (active); in the assay on OVCAR-8 ovarian, -34.7% (active); with OVCAR-5 ovarian, -21.6% (active); in the assay with OVCAR-4 ovarian, 0.668% (active); in the assay with SK-OV-3 ovarian, 24.5%; in the assay on IGROV1 ovarian, -71.6% (active). Also, the growth in the assay with OVCAR-3 ovarian is 11.7%; in the assay on HS 578T breast, 30%; with NCI/ADR-RES ovarian, 16%; in the assay with MDA-MB-435 melanoma it was -56.7% (active); with SW-620 colon, -57.7% (active); in the assay with MCF7 breast, -49.2% (active). Moreover, the growth was -75.8% (active) in the assay with HCT-116 colon, 19.3% in the assay with HCC-2998 colon and -49.1% (active) in the assay with KM12 colon.

Take `COc1ccc(C(=O)c2no[n+]([O-])c2C(=O)c2ccc(OC)cc2)cc1`: the growth in the assay with RPMI-8226 leukemia was -68.1% (active); in the assay with OVCAR-5 ovarian, 89.8%; in the assay with OVCAR-4 ovarian, -68.5% (active); with SK-OV-3 ovarian, 113%; in the assay on OVCAR-3 ovarian, -100% (active); in the assay with HS 578T breast it was 108%. Moreover, the growth is 96.2% in the assay on NCI/ADR-RES ovarian; 24.7% with T-47D breast; 50.3% in the assay with BT-549 breast; 44.3% in the assay on MDA-MB-435 melanoma; -82.9% (active) in the assay with SW-620 colon; 30.9% in the assay on MCF7 breast. The growth in the assay with HCT-116 colon is -98.1% (active); in the assay with HCC-2998 colon it was 110%; with KM12 colon, 102%.

As to `CCN(CC)CCNc1ncnc2c1cnn2-c1ccc(Cl)cc1`, the growth with RPMI-8226 leukemia was 96.7%; in the assay with OVCAR-5 ovarian, 89.6%; in the assay with OVCAR-4 ovarian it was 90.6%; in the assay with SK-OV-3 ovarian, 99.7%; with OVCAR-3 ovarian, 63.1%; with HS 578T breast, 77.5%. The growth in the assay with NCI/ADR-RES ovarian is 91.4%; with T-47D breast it was 65%; in the assay with BT-549 breast it was 95.1%; in the assay on MDA-MB-435 melanoma, -34.8% (active); in the assay on SW-620 colon, 63%; in the assay on MCF7 breast, 75%. Also, the growth with HCT-116 colon is 77.8%; with HCC-2998 colon, 82.7%; in the assay on KM12 colon it was 67.5%.

Consider `O=C(N/N=C/c1ccccc1Cl)c1cccc2ccccc12`, for which the growth is 82.2% with OVCAR-8 ovarian; 104% in the assay on OVCAR-5 ovarian; 103% in the assay with OVCAR-4 ovarian; 98.6% in the assay on SK-OV-3 ovarian; 106% with IGROV1 ovarian; 110% with OVCAR-3 ovarian. For the same compound, the growth with HS 578T breast was 95.6%; with NCI/ADR-RES ovarian, 107%; in the assay with T-47D breast it was 98.5%; in the assay with BT-549 breast it was 117%; with MDA-MB-435 melanoma it was 105%; in the assay with SW-620 colon, 105%. Further, the growth is 90.9% in the assay on MCF7 breast, 102% in the assay on HCT-116 colon, 110% in the assay with HCC-2998 colon and 97.3% in the assay on KM12 colon.

Regarding `COc1ccc(C(=O)CN2C(=O)NC(c3ccccc3)(c3ccccc3)C2=O)cc1`, the growth is 95.2% in the assay on OVCAR-8 ovarian; 98.7% with OVCAR-5 ovarian; 99.8% in the assay on OVCAR-4 ovarian; 102% with SK-OV-3 ovarian; 115% with IGROV1 ovarian; 107% in the assay with OVCAR-3 ovarian. The growth in the assay with HS 578T breast is 89.3%; with NCI/ADR-RES ovarian it was 102%; in the assay on T-47D breast, 95.2%; with BT-549 breast, 105%; with MDA-MB-435 melanoma, 104%; in the assay on SW-620 colon, 96.8%. In addition, the growth with MCF7 breast was 102%; with HCT-116 colon it was 106%; with HCC-2998 colon it was 106%; in the assay with KM12 colon it was 109%.

Consider `COc1cc(/C=C/C(=O)c2ccc(F)cc2)ccc1OCCCCOc1cc2c(cc1OC)C(=O)N1CCCC1C=N2` (stereo not drawn), for which the growth in the assay with RPMI-8226 leukemia was -27.4% (active); in the assay with OVCAR-8 ovarian, 8.79% (active); in the assay on OVCAR-4 ovarian, -11% (active); in the assay with SK-OV-3 ovarian, 10.7%; with OVCAR-3 ovarian, -28.8% (active); in the assay on HS 578T breast it was 6.29% (active). The growth with NCI/ADR-RES ovarian is 27.1%; with T-47D breast, 1.74% (active); with BT-549 breast, -49.9% (active); in the assay with MDA-MB-435 melanoma, -71% (active); in the assay on SW-620 colon, -59% (active); with MCF7 breast it was -19.5% (active). The growth in the assay on HCC-2998 colon is -87.5% (active); in the assay on KM12 colon, -64.1% (active).
